# Measurements: article PMC7862700, “An all-to-all approach to the identification of sequence-specific readers for epigenetic DNA modifications on cytosine”
# How the values were obtained:
# Assay in all cases: DAPPL (digital affinity profiling via proximity ligation, sequencing); 10 mM Tris-HCl pH 7.5, 50 mM NaCl, 1 mM DTT, 4% glycerol, room temperature, 30 min; GST-TFs on glutathione beads, 16-mer random dsDNA library, 0.1% formaldehyde crosslink after washing; high values mean tight binding
# [1] = target: T1, FLI1 (Homo sapiens, UniProt Q01543 1-452); details: protein: recombinant; tags: N-terminal GST; dsDNA, one strand shown
# T1 sequence: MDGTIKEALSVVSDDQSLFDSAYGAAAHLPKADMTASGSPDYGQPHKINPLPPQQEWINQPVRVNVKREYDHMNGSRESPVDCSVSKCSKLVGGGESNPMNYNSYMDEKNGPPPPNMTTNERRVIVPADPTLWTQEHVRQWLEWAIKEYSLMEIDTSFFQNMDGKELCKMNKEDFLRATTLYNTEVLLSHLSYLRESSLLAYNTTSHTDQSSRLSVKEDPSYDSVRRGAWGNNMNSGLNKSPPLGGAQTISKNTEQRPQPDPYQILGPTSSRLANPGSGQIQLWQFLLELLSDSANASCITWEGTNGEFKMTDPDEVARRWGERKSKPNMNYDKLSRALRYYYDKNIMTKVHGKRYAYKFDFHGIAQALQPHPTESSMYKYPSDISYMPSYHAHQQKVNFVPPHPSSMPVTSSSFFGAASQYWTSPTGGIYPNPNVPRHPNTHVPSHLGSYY
# Method in brief: (§1)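 Each value of binding signal is a hexamer's read frequency for a factor divided by the same hexamer's frequency in the tag-only sample. Barcoded, bead-captured GST fusions of human transcription factors made in yeast were pooled with that sample and incubated with 200 nmole of a random double-stranded 16-mer DNA library in Tris/NaCl/DTT/glycerol buffer at room temperature for 30 min. Washing, 0.1% formaldehyde crosslinking, proximity ligation, PCR and Illumina NextSeq500 sequencing followed.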
# [2] = target: T2, ELK1 (Homo sapiens, UniProt P19419 1-428); details: protein: recombinant; tags: N-terminal GST; dsDNA, one strand shown
# T2 sequence: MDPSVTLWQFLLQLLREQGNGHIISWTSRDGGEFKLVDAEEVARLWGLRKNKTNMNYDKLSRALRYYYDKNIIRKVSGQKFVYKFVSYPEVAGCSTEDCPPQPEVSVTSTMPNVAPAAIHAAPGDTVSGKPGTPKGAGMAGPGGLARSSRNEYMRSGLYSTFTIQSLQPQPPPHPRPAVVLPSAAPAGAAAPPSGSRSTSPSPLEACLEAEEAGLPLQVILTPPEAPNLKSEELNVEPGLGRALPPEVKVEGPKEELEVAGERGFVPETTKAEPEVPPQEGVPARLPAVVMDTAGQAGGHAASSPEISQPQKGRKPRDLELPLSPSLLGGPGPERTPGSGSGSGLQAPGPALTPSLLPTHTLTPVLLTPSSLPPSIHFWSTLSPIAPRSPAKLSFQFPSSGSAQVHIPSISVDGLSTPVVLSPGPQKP
# Method in brief: as §1
# [3] = target: T3, GABPA (Homo sapiens, UniProt Q06546 1-454); details: protein: recombinant; tags: N-terminal GST; dsDNA, one strand shown
# T3 sequence: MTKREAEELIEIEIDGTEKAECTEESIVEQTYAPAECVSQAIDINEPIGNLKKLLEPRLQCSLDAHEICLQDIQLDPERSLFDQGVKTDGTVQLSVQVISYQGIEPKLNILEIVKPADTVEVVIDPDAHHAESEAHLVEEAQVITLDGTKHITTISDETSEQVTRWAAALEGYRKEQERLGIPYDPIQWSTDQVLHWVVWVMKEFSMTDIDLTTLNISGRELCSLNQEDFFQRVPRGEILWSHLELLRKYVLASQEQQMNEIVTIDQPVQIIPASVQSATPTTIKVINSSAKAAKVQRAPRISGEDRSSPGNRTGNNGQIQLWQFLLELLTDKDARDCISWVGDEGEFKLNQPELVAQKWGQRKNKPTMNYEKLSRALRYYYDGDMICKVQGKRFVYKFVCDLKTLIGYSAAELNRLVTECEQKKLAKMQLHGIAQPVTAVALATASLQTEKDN
# Method in brief: as §1
# [4] = target: T4, ERG (Homo sapiens, UniProt P11308 1-479); details: protein: recombinant; tags: N-terminal GST; dsDNA, one strand shown
# T4 sequence: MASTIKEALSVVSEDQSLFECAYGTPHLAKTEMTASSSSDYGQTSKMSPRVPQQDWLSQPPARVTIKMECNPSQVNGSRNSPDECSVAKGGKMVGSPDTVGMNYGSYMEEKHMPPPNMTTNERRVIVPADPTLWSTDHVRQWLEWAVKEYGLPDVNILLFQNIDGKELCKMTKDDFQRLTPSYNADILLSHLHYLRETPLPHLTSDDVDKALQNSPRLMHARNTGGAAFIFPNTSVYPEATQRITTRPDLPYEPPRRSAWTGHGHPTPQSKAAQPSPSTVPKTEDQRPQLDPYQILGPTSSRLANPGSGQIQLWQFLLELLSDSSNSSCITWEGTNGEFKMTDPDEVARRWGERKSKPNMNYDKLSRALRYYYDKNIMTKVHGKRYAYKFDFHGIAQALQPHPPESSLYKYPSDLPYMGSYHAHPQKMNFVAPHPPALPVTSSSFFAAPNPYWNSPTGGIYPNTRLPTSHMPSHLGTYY
# Method in brief: as §1
# [5] = target: ELF1 (Homo sapiens, UniProt P32519 1-619); details: protein: recombinant; tags: N-terminal GST; dsDNA, one strand shown
# ELF1, sequence (P32519 whole entry): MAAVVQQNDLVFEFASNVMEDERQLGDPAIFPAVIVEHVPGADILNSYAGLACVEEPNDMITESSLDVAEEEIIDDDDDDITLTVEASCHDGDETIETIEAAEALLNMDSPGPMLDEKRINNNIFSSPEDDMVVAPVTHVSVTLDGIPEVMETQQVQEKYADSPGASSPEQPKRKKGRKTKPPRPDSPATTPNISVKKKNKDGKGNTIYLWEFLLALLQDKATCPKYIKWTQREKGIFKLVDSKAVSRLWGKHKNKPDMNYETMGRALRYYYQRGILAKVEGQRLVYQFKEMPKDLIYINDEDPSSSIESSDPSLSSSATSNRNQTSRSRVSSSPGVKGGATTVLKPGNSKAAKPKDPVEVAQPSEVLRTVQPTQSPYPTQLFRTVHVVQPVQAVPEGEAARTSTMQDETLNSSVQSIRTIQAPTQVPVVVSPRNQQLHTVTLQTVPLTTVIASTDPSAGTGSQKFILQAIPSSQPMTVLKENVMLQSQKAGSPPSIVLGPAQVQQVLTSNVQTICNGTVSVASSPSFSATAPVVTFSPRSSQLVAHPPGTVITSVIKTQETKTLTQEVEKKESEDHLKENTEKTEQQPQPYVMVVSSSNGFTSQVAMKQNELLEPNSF
# Method in brief: as §1
# [6] = target: T5, EHF (Homo sapiens, UniProt Q9NZC4 1-300); details: protein: recombinant; tags: N-terminal GST; dsDNA, one strand shown
# T5 sequence: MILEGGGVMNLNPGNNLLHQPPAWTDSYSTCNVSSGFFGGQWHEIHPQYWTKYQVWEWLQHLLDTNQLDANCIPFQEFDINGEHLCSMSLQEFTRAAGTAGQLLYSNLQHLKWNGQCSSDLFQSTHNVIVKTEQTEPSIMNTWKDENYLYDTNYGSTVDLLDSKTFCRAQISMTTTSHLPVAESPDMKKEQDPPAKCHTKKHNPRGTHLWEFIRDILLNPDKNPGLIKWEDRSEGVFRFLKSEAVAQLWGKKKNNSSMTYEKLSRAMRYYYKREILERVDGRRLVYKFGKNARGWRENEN
# Method in brief: as §1
# [7] = target: SPI1 (Homo sapiens, UniProt P17947 1-270); details: protein: recombinant; tags: N-terminal GST; dsDNA, one strand shown
# Method in brief: as §1
# [8] = target: SPIB (Homo sapiens, UniProt Q01892 1-262); details: protein: recombinant; tags: N-terminal GST; dsDNA, one strand shown
# SPIB, sequence (Q01892 whole entry): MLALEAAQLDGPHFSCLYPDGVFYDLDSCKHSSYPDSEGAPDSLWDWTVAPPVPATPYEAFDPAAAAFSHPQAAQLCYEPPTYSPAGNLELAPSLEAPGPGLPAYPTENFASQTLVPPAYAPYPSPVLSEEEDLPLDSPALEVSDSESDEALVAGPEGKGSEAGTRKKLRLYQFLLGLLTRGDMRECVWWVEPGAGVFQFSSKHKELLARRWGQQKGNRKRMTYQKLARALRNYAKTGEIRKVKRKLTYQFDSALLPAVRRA
# Method in brief: as §1
# [9] = target: T6, ELK3 (Homo sapiens, UniProt P41970 1-407); details: protein: recombinant; tags: N-terminal GST; dsDNA, one strand shown
# T6 sequence: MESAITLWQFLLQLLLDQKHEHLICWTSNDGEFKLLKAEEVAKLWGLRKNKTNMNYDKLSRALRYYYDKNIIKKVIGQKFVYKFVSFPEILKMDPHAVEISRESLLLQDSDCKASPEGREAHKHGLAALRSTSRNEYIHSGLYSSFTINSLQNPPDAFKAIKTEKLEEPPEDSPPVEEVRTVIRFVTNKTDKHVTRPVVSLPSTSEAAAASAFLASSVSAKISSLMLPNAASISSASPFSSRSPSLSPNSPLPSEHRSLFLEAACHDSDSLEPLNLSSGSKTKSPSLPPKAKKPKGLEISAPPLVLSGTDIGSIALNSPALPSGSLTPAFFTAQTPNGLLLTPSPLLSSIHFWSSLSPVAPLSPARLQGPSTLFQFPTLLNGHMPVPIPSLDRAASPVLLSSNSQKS
# Method in brief: as §1
# [10] = target: T7, FEV (Homo sapiens, UniProt Q99581 1-238); details: protein: recombinant; tags: N-terminal GST; dsDNA, one strand shown
# T7 sequence: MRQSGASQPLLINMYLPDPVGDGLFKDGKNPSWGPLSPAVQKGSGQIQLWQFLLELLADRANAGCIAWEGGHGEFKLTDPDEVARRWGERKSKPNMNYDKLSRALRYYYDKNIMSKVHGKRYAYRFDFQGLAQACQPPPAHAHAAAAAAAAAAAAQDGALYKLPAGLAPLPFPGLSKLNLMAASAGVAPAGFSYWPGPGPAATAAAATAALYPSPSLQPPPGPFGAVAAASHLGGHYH
# Method in brief: as §1
# [11] = target: ETV5 (Homo sapiens, UniProt P41161 1-510); details: protein: recombinant; tags: N-terminal GST; dsDNA, one strand shown
# ETV5, sequence (P41161 whole entry): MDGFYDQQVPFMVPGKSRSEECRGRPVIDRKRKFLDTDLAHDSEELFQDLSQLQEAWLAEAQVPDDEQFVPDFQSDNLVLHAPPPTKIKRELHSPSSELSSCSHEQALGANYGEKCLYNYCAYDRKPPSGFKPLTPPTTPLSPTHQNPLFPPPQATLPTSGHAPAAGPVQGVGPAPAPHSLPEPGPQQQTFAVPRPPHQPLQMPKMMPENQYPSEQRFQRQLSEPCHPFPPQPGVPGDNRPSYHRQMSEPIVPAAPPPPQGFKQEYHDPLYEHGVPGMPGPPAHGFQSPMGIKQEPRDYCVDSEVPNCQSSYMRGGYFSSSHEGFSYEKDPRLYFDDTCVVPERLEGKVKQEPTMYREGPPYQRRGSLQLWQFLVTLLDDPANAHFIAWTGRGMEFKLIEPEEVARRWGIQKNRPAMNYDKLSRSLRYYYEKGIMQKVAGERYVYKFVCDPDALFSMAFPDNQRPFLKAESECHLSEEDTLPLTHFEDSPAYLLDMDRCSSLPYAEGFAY
# Method in brief: as §1
# [12] = target: HSF1 (Homo sapiens, UniProt Q00613 1-529); details: protein: recombinant; tags: N-terminal GST; chain copies: 3; dsDNA, one strand shown
# HSF1, sequence (Q00613 whole entry): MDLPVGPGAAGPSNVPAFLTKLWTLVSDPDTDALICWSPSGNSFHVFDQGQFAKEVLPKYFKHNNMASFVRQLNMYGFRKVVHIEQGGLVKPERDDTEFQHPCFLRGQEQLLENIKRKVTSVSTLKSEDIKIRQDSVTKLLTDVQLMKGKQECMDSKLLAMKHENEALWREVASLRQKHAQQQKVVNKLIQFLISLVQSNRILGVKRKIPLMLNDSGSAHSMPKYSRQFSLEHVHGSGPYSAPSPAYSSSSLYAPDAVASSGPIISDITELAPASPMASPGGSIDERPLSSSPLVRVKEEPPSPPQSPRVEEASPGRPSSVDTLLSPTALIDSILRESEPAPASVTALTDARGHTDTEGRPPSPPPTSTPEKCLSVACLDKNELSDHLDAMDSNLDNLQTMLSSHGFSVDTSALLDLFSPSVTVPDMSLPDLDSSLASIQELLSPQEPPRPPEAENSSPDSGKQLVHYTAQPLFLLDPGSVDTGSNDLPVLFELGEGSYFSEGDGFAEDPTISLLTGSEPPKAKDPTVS
# Method in brief: as §1
# [13] = target: T8, SPIC (Homo sapiens, UniProt Q8N5J4 1-248); details: protein: recombinant; tags: N-terminal GST; dsDNA, one strand shown
# T8 sequence: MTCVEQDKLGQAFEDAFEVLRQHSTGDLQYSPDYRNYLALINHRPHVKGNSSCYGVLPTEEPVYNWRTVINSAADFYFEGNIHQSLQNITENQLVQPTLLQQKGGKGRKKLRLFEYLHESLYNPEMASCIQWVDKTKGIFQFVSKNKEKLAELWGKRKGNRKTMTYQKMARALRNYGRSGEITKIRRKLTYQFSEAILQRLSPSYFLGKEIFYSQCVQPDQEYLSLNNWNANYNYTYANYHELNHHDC
# Method in brief: as §1
# [14] = target: ELF4 (Homo sapiens, UniProt Q99607 1-663); details: protein: recombinant; tags: N-terminal GST; dsDNA, one strand shown
# ELF4, sequence (Q99607 whole entry): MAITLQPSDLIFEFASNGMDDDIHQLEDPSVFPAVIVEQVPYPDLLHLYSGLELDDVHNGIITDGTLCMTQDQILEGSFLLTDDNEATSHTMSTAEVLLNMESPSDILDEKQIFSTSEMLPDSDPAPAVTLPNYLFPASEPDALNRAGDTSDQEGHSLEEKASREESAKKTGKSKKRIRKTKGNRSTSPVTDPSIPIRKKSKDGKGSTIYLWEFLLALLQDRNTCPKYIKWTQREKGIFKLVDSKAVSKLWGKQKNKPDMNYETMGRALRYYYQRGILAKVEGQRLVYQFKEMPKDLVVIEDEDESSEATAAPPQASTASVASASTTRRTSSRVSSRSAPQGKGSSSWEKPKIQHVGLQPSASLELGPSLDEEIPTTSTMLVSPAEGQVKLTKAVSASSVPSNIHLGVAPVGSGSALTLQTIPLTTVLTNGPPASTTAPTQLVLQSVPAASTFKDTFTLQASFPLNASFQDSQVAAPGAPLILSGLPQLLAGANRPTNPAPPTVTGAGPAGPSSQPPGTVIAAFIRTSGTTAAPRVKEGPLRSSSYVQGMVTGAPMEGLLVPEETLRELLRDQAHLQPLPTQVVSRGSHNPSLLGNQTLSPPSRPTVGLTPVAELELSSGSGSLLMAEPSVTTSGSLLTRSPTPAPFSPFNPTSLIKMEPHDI
# Method in brief: as §1
# [15] = target: T9, ELK4 (Homo sapiens, UniProt P28324-2 1-405); details: protein: recombinant; tags: N-terminal GST; dsDNA, one strand shown
# T9 sequence: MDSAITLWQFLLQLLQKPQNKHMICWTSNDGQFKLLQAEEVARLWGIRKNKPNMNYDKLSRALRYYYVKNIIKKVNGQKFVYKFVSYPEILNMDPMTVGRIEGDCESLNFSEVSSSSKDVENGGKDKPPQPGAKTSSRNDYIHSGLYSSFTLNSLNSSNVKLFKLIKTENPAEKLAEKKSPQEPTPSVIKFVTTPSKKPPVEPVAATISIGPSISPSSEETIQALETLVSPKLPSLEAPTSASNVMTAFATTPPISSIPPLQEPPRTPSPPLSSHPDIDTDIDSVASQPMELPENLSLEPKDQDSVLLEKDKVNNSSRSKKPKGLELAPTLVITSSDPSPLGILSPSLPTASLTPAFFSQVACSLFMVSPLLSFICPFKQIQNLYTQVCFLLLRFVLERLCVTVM
# Method in brief: as §1
# [16] = target: T10, ETV2 (Homo sapiens, UniProt O00321 1-342); details: protein: recombinant; tags: N-terminal GST; dsDNA, one strand shown
# T10 sequence: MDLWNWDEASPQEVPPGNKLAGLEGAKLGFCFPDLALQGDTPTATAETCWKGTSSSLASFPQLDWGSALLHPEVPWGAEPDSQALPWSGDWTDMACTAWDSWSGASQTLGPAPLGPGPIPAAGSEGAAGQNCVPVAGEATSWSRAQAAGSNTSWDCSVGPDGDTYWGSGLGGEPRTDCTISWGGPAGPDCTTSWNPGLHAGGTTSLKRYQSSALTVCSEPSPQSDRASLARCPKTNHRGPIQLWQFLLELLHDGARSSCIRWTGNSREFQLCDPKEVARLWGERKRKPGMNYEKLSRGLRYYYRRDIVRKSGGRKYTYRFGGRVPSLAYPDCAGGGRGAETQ
# Method in brief: as §1
# [17] = target: T11, ELF3 (Homo sapiens, UniProt P78545 1-371); details: protein: recombinant; tags: N-terminal GST; dsDNA, one strand shown
# T11 sequence: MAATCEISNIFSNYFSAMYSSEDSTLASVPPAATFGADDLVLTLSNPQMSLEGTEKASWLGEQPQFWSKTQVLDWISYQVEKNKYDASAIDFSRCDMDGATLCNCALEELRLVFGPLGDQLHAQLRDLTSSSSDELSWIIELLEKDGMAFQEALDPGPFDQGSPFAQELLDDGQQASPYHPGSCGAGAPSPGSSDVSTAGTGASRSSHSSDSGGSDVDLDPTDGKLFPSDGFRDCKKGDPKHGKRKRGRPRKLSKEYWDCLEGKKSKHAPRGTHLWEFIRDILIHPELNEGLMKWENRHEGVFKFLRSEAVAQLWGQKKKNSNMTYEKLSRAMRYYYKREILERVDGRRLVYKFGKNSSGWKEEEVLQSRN
# Method in brief: as §1
# [18] = target: CRX (Homo sapiens, UniProt O43186 1-299); details: protein: recombinant; tags: N-terminal GST; dsDNA, one strand shown
# CRX, sequence (O43186 whole entry): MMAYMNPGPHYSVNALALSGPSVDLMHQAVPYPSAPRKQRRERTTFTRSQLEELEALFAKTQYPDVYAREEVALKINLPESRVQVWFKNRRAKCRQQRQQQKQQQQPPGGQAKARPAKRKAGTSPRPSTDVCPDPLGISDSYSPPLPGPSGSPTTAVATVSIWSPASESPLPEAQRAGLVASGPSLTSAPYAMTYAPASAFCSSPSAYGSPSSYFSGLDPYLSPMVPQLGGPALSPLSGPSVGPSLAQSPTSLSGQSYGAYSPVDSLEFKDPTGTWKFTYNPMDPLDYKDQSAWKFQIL
# Method in brief: as §1
# [19] = target: ETV1 (Homo sapiens, UniProt P50549 1-477); details: protein: recombinant; tags: N-terminal GST; dsDNA, one strand shown
# ETV1, sequence (P50549 whole entry): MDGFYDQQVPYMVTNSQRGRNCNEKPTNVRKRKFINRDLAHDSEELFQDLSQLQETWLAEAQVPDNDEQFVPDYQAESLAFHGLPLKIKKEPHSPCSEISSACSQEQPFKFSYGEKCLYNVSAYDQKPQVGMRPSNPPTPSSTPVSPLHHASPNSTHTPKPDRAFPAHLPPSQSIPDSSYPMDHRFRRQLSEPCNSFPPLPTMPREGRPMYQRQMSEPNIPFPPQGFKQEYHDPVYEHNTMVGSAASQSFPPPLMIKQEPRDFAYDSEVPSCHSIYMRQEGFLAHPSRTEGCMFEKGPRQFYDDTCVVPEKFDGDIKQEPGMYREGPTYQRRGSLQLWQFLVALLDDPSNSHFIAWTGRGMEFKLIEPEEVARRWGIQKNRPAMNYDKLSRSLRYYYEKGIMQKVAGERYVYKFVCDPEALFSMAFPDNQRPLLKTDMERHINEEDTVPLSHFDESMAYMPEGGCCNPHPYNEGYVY
# Method in brief: as §1
sequence,measurement,setting,value
ATCTGC,binding signal,[1],"1.3 fold enrichment (6-mer frequency, TF over GST control)"
same,binding signal,[2],"1.28 fold enrichment (6-mer frequency, TF over GST control)"
same,binding signal,[3],"1.47 fold enrichment (6-mer frequency, TF over GST control)"
same,binding signal,[4],"1.37 fold enrichment (6-mer frequency, TF over GST control)"
same,binding signal,[5],"1.45 fold enrichment (6-mer frequency, TF over GST control)"
same,binding signal,[6],"1.34 fold enrichment (6-mer frequency, TF over GST control)"
same,binding signal,[7],"1.44 fold enrichment (6-mer frequency, TF over GST control)"
same,binding signal,[8],"1.41 fold enrichment (6-mer frequency, TF over GST control)"
same,binding signal,[9],"1.34 fold enrichment (6-mer frequency, TF over GST control)"
same,binding signal,[10],"1.41 fold enrichment (6-mer frequency, TF over GST control)"
same,binding signal,[11],"1.46 fold enrichment (6-mer frequency, TF over GST control)"
same,binding signal,[12],"1.44 fold enrichment (6-mer frequency, TF over GST control)"
same,binding signal,[13],"1.46 fold enrichment (6-mer frequency, TF over GST control)"
same,binding signal,[14],"1.44 fold enrichment (6-mer frequency, TF over GST control)"
same,binding signal,[15],"1.5 fold enrichment (6-mer frequency, TF over GST control)"
same,binding signal,[16],"1.44 fold enrichment (6-mer frequency, TF over GST control)"
same,binding signal,[17],"1.14 fold enrichment (6-mer frequency, TF over GST control)"
same,binding signal,[18],"1.67 fold enrichment (6-mer frequency, TF over GST control)"
same,binding signal,[19],"1.36 fold enrichment (6-mer frequency, TF over GST control)"
